Out of some 310,000 compounds screened, about 14,000 (4.5%) showed an effect of 50% or more. Effects have a minus sign here. For the sample, strong results were picked, then their nearest neighbours and some compounds at random.
Molecular target: human ether-à-go-go-related gene (hERG) potassium channel (human, UniProt Q12809)
Assay: primary screen, population patch clamp on CHO cells stably expressing hERG; higher = less effect of the substance
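Further: peak tail current of the secondary pulse compared with the same well before compound.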

human ether-à-go-go-related gene (hERG) potassium channel, sequence (Q12809 whole entry, looked up): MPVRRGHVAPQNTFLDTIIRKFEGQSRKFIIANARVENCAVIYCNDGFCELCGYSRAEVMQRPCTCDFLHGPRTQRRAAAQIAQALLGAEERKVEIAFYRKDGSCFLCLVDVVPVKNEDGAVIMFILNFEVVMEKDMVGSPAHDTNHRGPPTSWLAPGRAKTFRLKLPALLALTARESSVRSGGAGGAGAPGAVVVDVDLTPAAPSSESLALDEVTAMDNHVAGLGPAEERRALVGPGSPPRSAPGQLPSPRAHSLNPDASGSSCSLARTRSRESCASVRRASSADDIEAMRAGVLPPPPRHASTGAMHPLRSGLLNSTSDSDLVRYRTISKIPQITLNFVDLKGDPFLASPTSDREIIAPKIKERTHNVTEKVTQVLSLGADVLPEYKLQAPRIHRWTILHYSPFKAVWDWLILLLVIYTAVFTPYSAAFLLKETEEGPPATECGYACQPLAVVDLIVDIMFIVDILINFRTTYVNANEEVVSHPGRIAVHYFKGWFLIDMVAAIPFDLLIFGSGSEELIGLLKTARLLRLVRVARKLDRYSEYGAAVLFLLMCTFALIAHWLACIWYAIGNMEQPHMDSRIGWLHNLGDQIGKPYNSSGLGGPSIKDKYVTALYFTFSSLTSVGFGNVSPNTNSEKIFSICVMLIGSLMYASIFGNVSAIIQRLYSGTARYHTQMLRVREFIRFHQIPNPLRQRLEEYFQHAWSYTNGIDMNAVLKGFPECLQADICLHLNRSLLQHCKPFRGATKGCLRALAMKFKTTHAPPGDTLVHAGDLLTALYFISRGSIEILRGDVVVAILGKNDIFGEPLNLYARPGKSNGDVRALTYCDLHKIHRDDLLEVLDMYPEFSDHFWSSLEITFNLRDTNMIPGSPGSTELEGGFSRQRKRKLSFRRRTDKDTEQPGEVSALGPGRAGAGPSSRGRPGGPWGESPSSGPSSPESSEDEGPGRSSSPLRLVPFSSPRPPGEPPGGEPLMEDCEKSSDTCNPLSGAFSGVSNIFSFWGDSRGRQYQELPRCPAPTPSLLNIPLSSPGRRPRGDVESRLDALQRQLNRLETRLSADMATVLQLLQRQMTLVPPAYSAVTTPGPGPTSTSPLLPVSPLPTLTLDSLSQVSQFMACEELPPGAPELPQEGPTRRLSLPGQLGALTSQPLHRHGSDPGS

Point of comparison: CCOC(=O)COc1ccc([N+](=O)[O-])cc1, “hERG current change (%, negative = inhibition) at 10uM” value -5.07%. Against it:
- CNC(=O)n1cc(C)c(-c2cccs2)n1 — higher, 5.15%
- Cc1cc2c(cc1S(=O)(=O)N1CCCC1)n(C)c(=O)c(=O)n2C — higher, -4.62%
- COc1ccc(CC(=O)OC(C)C(=O)c2ccc(C)cc2)cc1 (stereo not drawn) — higher, 20.4%
- COc1ccc(OC(=O)c2cn(C)nc2C(F)(F)F)cc1 — higher, -1.05%
- Cc1ccc2nc(=O)c(NNc3ccccc3)cnc2c1 — higher, 15.6%
- CCCCN(C(=O)c1cc2c(s1)CCC2)c1c(N)n(CCCC)c(=O)[nH]c1=O — higher, -0.537%
- C1=C(c2c[nH]c3ccccc23)CCNC1 — higher, 7.59%
- CC(C)c1ccc(CNC(=O)C(=O)NCC2CCCO2)cc1 (stereo not drawn) — higher, 7.73%
- CCc1ccc(OCCCC(=O)NCc2ccco2)cc1 — higher, 1.95%
- CCOC(=O)C(CCCCCOc1ccccc1[N+](=O)[O-])C(=O)OCC — lower, -8.54%
- CCOC(=O)C(CCCCCOc1ccc([N+](=O)[O-])cc1)C(=O)OCC — lower, -50.4%
- CCn1nc([N+](=O)[O-])c2c(-c3nc4ccccc4o3)c(N)n(CCCOC)c2c1=O — higher, 14.5%
- CCOC(=O)c1noc(C)c1C(=O)Nc1nc(C)cc(C)n1 — higher, 11.5%
- Cc1ccc(F)cc1NC(=O)CSCc1c(C)noc1C — higher, -3.15%
- O=c1[nH]nnc2c1sc1nc(N3CCOCC3)c3c(c12)CCCC3 — lower, -12.4%
- CC(=O)Nc1ccc(S(=O)(=O)NC(CC(=O)N2CCC3(CC2)OCCO3)C(C)C)cc1 (stereo not drawn) — higher, 18.9%
- O=C(Nc1cc(S(=O)(=O)N2CCOCC2)ccc1N1CCCCC1)c1cc(-c2ccccn2)nc2ccccc12 — higher, 0.703%
- COc1ccc(N(CC(O)Cn2c3ccccc3c3ccccc32)S(=O)(=O)c2ccccc2)cc1 (stereo not drawn) — higher, 3.8%
- Cc1ccc(N(CC(O)CN2CCCCC2)S(=O)(=O)c2ccc(C)cc2)cc1 (stereo not drawn) — higher, 13.8%
- Cc1ccc(N(CC(O)CN2CCCC2)S(=O)(=O)c2ccc(C)cc2)cc1.Cl (stereo not drawn) — lower, -76.4%
- Cc1ccc(S(=O)(=O)N(CC(O)CN2CCOCC2)c2cc(Cl)ccc2Cl)cc1.Cl (stereo not drawn) — lower, -31.9%
- Cc1cc(C)n(CC(O)CN(c2ccccc2)S(=O)(=O)c2ccccc2)n1 (stereo not drawn) — higher, 7.17%
- Cc1ccccc1S(=O)(=O)N(CC(O)CN1CCCCC1)c1ccccc1 (stereo not drawn) — lower, -71.7%
- Cc1ccc(S(=O)(=O)N(CC(O)CN2CCCC2)c2ccccc2)cc1 (stereo not drawn) — lower, -62.2%
- COc1ccc(N(CC(O)CN2CCCCC2)S(=O)(=O)c2ccc(C)cc2)cc1 (stereo not drawn) — lower, -78.6%
- Cc1ccccc1S(=O)(=O)N(CC(O)CN1C(=O)NC(C)(C)C1=O)c1ccccc1 (stereo not drawn) — higher, 1.47%
- COc1ccc(N(CC(O)CN2CCOCC2)S(=O)(=O)c2ccc(C)cc2)cc1 (stereo not drawn) — lower, -45.2%
- CCc1ccc(OCC(=O)Nc2nnc(-c3ccco3)s2)cc1 — higher, 11.5%
- CC(C)N1C(=O)S/C(=C/c2cccnc2)C1=O — higher, 8.88%
- CCOC(=O)c1c(NC(=O)c2cccs2)sc(C)c1CC — higher, 2.45%
- CCOC(=O)C1=C(C)OC(N)=C(C#N)C1c1cc(OC)c2c(c1)OCO2 (stereo not drawn) — lower, -20.6%
- CCOc1cc(N2CCOCC2)c(OCC)cc1NC(=O)CSc1ccccc1C(=O)O — higher, 5.72%
- CCOC(=O)c1ccc(N(CC(=O)NCC2CCCO2)C(=O)CCC(=O)Nc2cc(C)on2)cc1 (stereo not drawn) — higher, 9.99%
- COc1cc(NC(=S)NCCc2c[nH]c3ccccc23)c(OC)cc1Cl — higher, 10.1%
- Cl.O=S(=O)(c1ccccc1)N(CC(O)CN1CCCCC1)c1ccccc1 (stereo not drawn) — lower, -53.2%
- Cc1ccc(S(=O)(=O)N(CC(O)CN2CCCCC2)c2ccccc2)cc1.Cl (stereo not drawn) — lower, -67.9%
- COc1ccccc1N(CC(O)CN1CCCCC1)S(=O)(=O)c1ccc(C)cc1 (stereo not drawn) — lower, -29.7%
- O=S(=O)(c1ccccc1)N(CC(O)CN1CCCC1)c1ccccc1 (stereo not drawn) — lower, -19%
- O=S(=O)(c1ccccc1)N(CC(O)CN1CCOCC1)c1ccccc1 (stereo not drawn) — higher, 18.6%
- CCN1CCN(Cc2nc3c(c(=O)[nH]c(=O)n3C)n2Cc2ccccc2Cl)CC1 — higher, 14.8%
- CCOC(=O)C1CCN(c2ncnc3c2cnn3-c2ccc(OC)cc2)CC1 — lower, -16.2%
- O=C(O)CC(c1cccc(C(F)(F)F)c1)N1CCS(=O)(=O)CC1 (stereo not drawn) — higher, 2.42%
- CCCCCCn1cnc2c(oc3nc4c(cc32)CCCC4)c1=O — higher, 5.16%
- CCCCn1cnc2c(oc3nc4c(cc32)CCCC4)c1=O — lower, -55.5%
- CC(C)CCn1cnc2c(oc3nc4c(cc32)CCCC4)c1=O — lower, -16.6%
- Cc1ccc(NC(=O)Cc2ccccc2Cl)cc1S(=O)(=O)N(C)C — higher, 0.299%
- O=C1c2ccccc2C(=O)N1CCc1nn[nH]n1 — higher, 17%
- COc1ccc(NC(=O)NNC(=O)COc2ccc3cc(Br)ccc3c2)c(OC)c1 — higher, 19.2%
- CCOC(=O)C1(Cc2ccccc2Cl)CCN(C(=O)CCn2ccnc2C)CC1 — lower, -52.6%
- CCOC(=O)C1(CCCc2ccccc2)CCN(C(=O)CCCn2cncn2)CC1 — lower, -44.1%
- CCOC(=O)C1(CCCc2ccccc2)CCN(C(=O)C(C)n2cncn2)CC1 (stereo not drawn) — lower, -29%
- CCOC(=O)C1(Cc2ccc(OC)cc2)CCN(C(=O)CCN2CCCC2=O)CC1 — higher, -3.22%
- CCOC(=O)C1(CCc2ccccc2)CCN(C(=O)C(C)n2cncn2)CC1 (stereo not drawn) — lower, -14.3%
- CCOC(=O)C1(CCCc2ccccc2)CCN(C(=O)CCn2cncn2)CC1 — lower, -56.4%
- CCOC(=O)C1(Cc2ccccc2Cl)CCN(C(=O)c2cnccn2)CC1 — lower, -20.2%
- CCOC(=O)C1(CCc2ccccc2)CCN(C(=O)CCn2cncn2)CC1 — lower, -63.2%
- CCOC(=O)C1(CCCc2ccccc2)CCN(C(=O)CN2CCOC2=O)CC1 — higher, 6.35%
- CCOC(=O)C1(CCCc2ccccc2)CCN(C(=O)CCN2CCCCC2=O)CC1 — lower, -62.8%
- CCOC(=O)C1(Cc2ccccc2Cl)CCN(C(=O)CN2CCOC2=O)CC1 — higher, 8.88%

From article PMC4336329 (PLoS ONE, 2015)
